# NPC1 promoter act = qHTS Assay for NPC1 Promoter Activators; Huh7 NPC1 promoter luciferase reporter, 24 h; Potency, µM (highest dose often 9.22 µM), for inactives: top-dose activation, usual class: activators; actives 2.4% (n = 320,000); note: % of control where 0% means no effect; nearly all actives have a fitted effect of over 60% in size
#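 Stably transfected Huh7 (NPC1 promoter→luciferase), 1500 cells/well in Opti-MEM + 10% FBS, 2 h settle, then compound 24 h at 37 °C. Luminescence after 10 min with Amplite reagent.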
# SMN2 splice enh = qHTS Assay for Enhancers of SMN2 Splice Variant Expression. HEK293 SMN2-luciferase splicing reporter, luminescence, 30-36 h. Potency, µM (series often up to 46.1 µM), for inactives: top-dose activity change, positive = activation, most hits filed as activators. actives 2.8% (n = 210,000). AID 1458, 2008; note: % of control where 0% means no effect; nearly all actives have a fitted effect of over 55% in size
#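 HEK293 cells carry an SMN2 minigene-luciferase reporter in which exon 7 inclusion puts luciferase in frame. Cells were seeded at 2000 cells/well, attached for 10-12 hours, then exposed to compounds for 30-36 hours at 37C before ONE-Glo luminescence.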
# FLuc counter = qHTS profiling assay for firefly luciferase inhibitor/activator using purifed enzyme and Km concentrations of substrates (counterscreen for miR-21 project); purified FLuc, Km substrates, luminescence inhibition; Potency, µM (highest dose often 57.5 µM), for inactives: top-dose activity change, negative = inhibition, hits mostly inhibitors; actives 6.9% (n = 360,000);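 note: plate controls were vehicle for no effect and reference inhibitor for full effect; nearly all actives have a fitted effect of over 55% in size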
# Target sequence (P08659 whole entry, looked up): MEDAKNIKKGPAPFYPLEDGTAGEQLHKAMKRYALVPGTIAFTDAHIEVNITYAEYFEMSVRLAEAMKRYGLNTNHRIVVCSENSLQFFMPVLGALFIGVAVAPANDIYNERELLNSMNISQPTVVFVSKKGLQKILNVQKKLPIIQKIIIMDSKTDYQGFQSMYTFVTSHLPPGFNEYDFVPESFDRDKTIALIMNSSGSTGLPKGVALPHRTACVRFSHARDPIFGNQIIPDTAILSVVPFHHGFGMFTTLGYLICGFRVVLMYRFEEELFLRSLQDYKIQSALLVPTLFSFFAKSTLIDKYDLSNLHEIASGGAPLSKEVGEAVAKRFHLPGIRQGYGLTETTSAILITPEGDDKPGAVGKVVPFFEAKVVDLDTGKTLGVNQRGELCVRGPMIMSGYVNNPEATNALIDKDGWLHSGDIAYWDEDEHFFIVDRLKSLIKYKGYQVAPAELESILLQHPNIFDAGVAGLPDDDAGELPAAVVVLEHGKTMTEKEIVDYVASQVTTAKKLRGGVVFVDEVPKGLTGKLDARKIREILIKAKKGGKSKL
#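 Biochemical qHTS of compounds, final roughly 60 µM downward over six points, against 10 nM purified firefly luciferase using Km concentrations of substrates (10 uM D-luciferin, 10 uM ATP) in Tris acetate pH 7.5 buffer; luminescence output.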
# ELG1 genotoxic = qHTS screen for small molecules that induce genotoxicity in human embryonic kidney (HEK293T) cells expressing luciferase-tagged ELG1 | actives 1.3% (n = 330,000) | Potency, µM (doses to about 46 µM), for inactives: top-dose activity change, positive = activation, usual class: activators | HEK293T ELG1-luciferase reporter, luminescence, 16 h | AID 504466, 2011; note: % of control where 0% means no effect; nearly all actives have a fitted effect of over 60% in size
#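 Luminescence read-out: rising ELG1-luciferase signal, reflecting elevated ELG1 protein under genetic stress, flags genotoxic compounds. Cells were treated for 16 hr at 37 °C before ONE-Glo detection.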
# Rab9 promoter act = qHTS Assay for Rab9 Promoter Activators. Potency, µM (highest dose often 9.22 µM), without a hit: at the highest dose activation, negative = inhibition, actives largely listed as activators. Huh7 Rab9 promoter-luciferase reporter, luminescence, 24 h. actives 2.8% (n = 320,000); note: % of control where 0% means no effect; nearly all actives have a fitted effect of over 60% in size
#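 Luminescence read-out: Huh7 cells stably expressing Rab9-luciferase, treated 24 h with compound at 37 °C, then lysed with luciferase reagent for 10 min at ambient before reading.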
# Starred values were filed as active, the others as inactive; ? = inconclusive; / = no result given. Rows were chosen to be rich in hits. Some 7.5% of all compounds tested hit in one or more screens of this group. Calls come from the whole dose curve; as a rule, active = well fitted curve in the direction sought with a large enough effect; inconclusive = small, poorly fitted or top-dose-only effect, or another doubt; inactive = no such curve, though single readings can be large; an effect the other way counts as inactive or inconclusive. Potency is the fitted concentration of half-maximal effect.
SMILES,NPC1 promoter act,SMN2 splice enh,FLuc counter,ELG1 genotoxic,Rab9 promoter act
COc1ccc(S(=O)(=O)N2CCCCC2)cc1NC(=O)[C@@H]1CCCN1C(=O)c1cccs1,0%,/,/,2%,-2%
COc1ccc(C(=O)Oc2ccc3ccc(=O)oc3c2)cc1,-2%,/,2.7µM*,-4%,0%
O=C1c2ccccc2NC2(CCCCC2)N1c1ccc(O)cc1,16%,8.9µM*,?,?,19%
CCOC(=O)Cc1cc(-c2ccc(O)cc2)nc2ccc3ccccc3c12,0%,-3%,-15%,0%,-3%
CC(Oc1ccccc1F)C(=O)Nc1ccc2ccccc2c1 (stereo not given),-4%,3.5µM*,?,2%,5%
O=C(NCC(F)(F)F)Nc1cccnc1,-7%,-10%,-1%,1%,7%
C=CCn1c2ccccc2c(=O)c2cc(C#Cc3ccsc3)ccc21,16%,/,0.67µM*,10%,21%
O=C(Nc1ccc(-c2cn3ccccc3n2)cc1)c1cccs1,1.8µM*,11µM*,1.9µM*,?,3.5µM*
Cc1cc([N+](=O)[O-])ccc1NC(=O)c1csc(C)c1C,1.4µM*,/,3.8µM*,4.1µM*,2µM*
COC(=O)CN1C(=S)N(C)C(=O)C1CC(=O)Nc1ccccc1 (stereo not given),0%,2%,3%,-1%,-2%
Cc1cccc(OC(=O)c2cc(-c3ccc4c(c3)OCCO4)on2)c1,/,/,4.8µM*,/,/
COC(=O)CSc1nc2sc3c(c2c(=O)n1-c1ccccc1)C(C)CCC3 (stereo not given),/,-7%,-1%,/,/
C[C@H](CO)N1C[C@H](C)[C@@H](CN(C)C(=O)Nc2ccc3c(c2)OCO3)Oc2c(NC(=O)C3CCCCC3)cccc2C1=O,/,/,/,0%,/
COc1ccc(Br)cc1S(=O)(=O)N1CC(C)OC(C)C1 (stereo not given),-5%,1%,-3%,-2%,-4%
Nc1nonc1-n1nnc(C(=O)N/N=C/c2ccc3c(c2)OCO3)c1CSc1ccccc1,4%,/,-6%,0%,-6%
COc1ccc(CNC(=O)CSc2nnc3c(n2)[nH]c2ccc(OC)cc23)cc1,0%,/,3%,-1%,6%
CCC(=O)Nc1cccc(-c2ccc(N3CCCCC3)nn2)c1,0.56µM*,/,0.54µM*,2.3µM*,0.45µM*
CCCCCSc1nnc2c(n1)[nH]c1c(C)cccc12,/,-12%,-12%,/,/
Cn1c(=S)[nH]c2scc(-c3cccs3)c2c1=O,-12%,12%,?,-6%,3%
Cc1cccc(Nc2nc(-c3cccs3)cs2)n1,?,1.4µM*,2.1µM*,?,2.5µM*
O=C(Nc1cnc2ccccc2c1)N1CCCCC1,1.3µM*,14µM*,9.5µM*,?,1.3µM*
CCOC(=O)c1cnn(-c2ccccn2)c1N,4µM*,/,21µM*,?,4µM*
COc1ccc(Cl)cc1C(=O)NNC(=O)c1n[nH]c2ccccc12,-9%,/,4%,2%,-5%
O=C(Nc1scc(-c2ccccc2)c1C(=O)O)c1ccc(F)cc1,29%,/,12µM*,5%,?
Cc1ccc(S(=O)(=O)N2CCC(C(=O)OC(C)C(=O)N3CCOCC3)CC2)cc1 (stereo not given),6%,/,?,-8%,3%
SMILES,NPC1 promoter act,SMN2 splice enh,FLuc counter,ELG1 genotoxic,Rab9 promoter act
Clc1ccc(-c2ccc(C=Nc3ccc(N4CCOCC4)cc3)o2)c(Cl)c1,1%,-23%,-20%,2%,0%
O=C(NCc1ccco1)c1nc2c(nnn2Cc2cccc(Cl)c2)c(=O)[nH]1,1%,-17%,-6%,0%,-2%
O=C(Nc1ccccc1F)N1CCc2ccccc2C1,1.3µM*,/,15µM*,18µM*,2.8µM*
COc1ccc2[nH]c3nc(SC(C)C)nnc3c2c1,0.71µM*,?,0.34µM*,8%,0.79µM*
O=C(CCCN1C(=O)/C(=C/c2ccccc2Cl)SC1=S)Nc1cccnc1,-22%,/,13µM*,-10%,-32%
CC(C)(CO)CNC(=O)CCc1nnc(-c2ccc(-c3ccccc3)cc2)o1,22%,/,24µM*,11%,12%
O=C(/C=C/c1ccc([N+](=O)[O-])cc1)Nc1cccc(C(=O)Nc2ccccc2C(=O)O)c1,-3%,/,5.4µM*,-9%,-6%
O=C(N[C@@H](Cc1c[nH]c2ccccc12)C(=O)NC1CC1)c1ccccc1Cl,?,11µM*,?,?,?
CCOCCCNC(=O)C(c1ccc(OC)cc1)N(Cc1ccc2c(c1)OCO2)C(=O)c1ccc(NC(C)=O)cc1 (stereo not given),/,0%,-5%,/,/
COc1ccc(Nc2cc(C(=O)NCCCN3CCOCC3)c3ccccc3n2)cc1OC,4%,3%,17µM*,-3%,1%
COc1ccc(NC(=O)COc2cccc(C(F)(F)F)c2)cn1,-1%,/,3%,3%,-2%
COc1ccc(-n2nc(C(=O)c3cccs3)cc(-c3nc4ccccc4[nH]3)c2=N)cc1,-6%,?,-1%,23µM*,0%
CCC(C)(C)C1CCC2(CC1)NC(=O)N(CC(=O)N1CCN(C(=O)c3ccco3)CC1)C2=O (stereo not given),2%,/,-2%,-3%,-11%
CC1(C)CC(=O)C(C(C2=C(O)CC(C)(C)CC2=O)c2ccc(O)c([N+](=O)[O-])c2)=C(O)C1,-5%,4%,24µM*,4%,0%
O=CN1CCN(C(=O)c2ccc(-c3nc4ccccc4s3)s2)CC1,1.8µM*,/,11µM*,?,1.1µM*
CC(=O)c1ccc2c(c1)OCCOCCOCCOCCOCCO2,-7%,/,-4%,-2%,-2%
CCOc1cccc(NC(=O)/C(C#N)=C\c2cccnc2)c1,-2%,-7%,?,2%,-1%
CCCCC1(Cc2cccc([N+](=O)[O-])c2)C(=O)N(c2ccccc2)N(c2ccccc2)C1=O,-2%,-89%,3%,?,-4%
COc1cc(/C=N/Nc2nc3ccccc3[nH]2)cc(OC)c1O,14%,/,4.8µM*,14%,21%
COc1cc(Cl)ccc1OCc1cc(C(=O)NCC(C)c2ccccc2)no1 (stereo not given),-2%,/,21µM*,-2%,2%
CCc1ccc2c(c1)c1nc(C)sc1n2CC,-6%,-12%,19µM*,5%,3%
Cc1ccc(C)n1-c1cccc(C(=O)O)c1,-3%,19%,1%,-3%,-4%
CCc1c(C)sc(NC(=O)c2cc(C)no2)c1C#N,12%,3%,13µM*,24%,17%
CC(C)(C)OC(=O)N[C@@H](COCc1ccccc1)C(=O)N[C@@H](CO)[C@H](O)[C@@H]1C[C@@H]1C(=O)NC1CC1,2%,/,-1%,1%,2%
Cc1noc(NS(=O)(=O)c2ccc(NC(=O)c3ccc(OC(C)C)cc3)cc2)c1C,-1%,/,13µM*,3%,1%

# Source: PubChem BioAssay (National Center for Advancing Translational Sciences (NCATS))
